The values below come from PubChem BioAssay AID687036 (The Scripps Research Institute Molecular Screening Center, 2013).

Among all 3,300 compounds or so, about 1,400 (42%) were called active. So high a share suggests a set chosen from earlier hits. Shown is part of a subset that was picked to be rich in actives. A number with no mark means an inactive call.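 How the source made its calls: active means mean inhibition across replicates above the hit cutoff derived for the earlier primary screen (cut at about 22% in these data); inactive means the rest.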

Sequence of Protein arginine N-methyltransferase 1 (Homo sapiens) (Q99873 whole entry, looked up): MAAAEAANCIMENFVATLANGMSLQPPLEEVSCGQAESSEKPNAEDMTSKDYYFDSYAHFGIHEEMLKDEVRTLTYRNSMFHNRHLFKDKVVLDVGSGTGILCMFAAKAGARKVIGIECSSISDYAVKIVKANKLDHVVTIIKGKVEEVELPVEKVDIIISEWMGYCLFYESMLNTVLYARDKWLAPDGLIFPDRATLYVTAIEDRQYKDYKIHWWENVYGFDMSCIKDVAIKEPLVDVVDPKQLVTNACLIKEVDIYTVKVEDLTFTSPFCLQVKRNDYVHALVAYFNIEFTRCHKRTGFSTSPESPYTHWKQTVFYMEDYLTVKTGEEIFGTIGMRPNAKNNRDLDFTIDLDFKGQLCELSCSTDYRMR

This assay concerns the target Protein arginine N-methyltransferase 1 (Homo sapiens) (UniProt Q99873). The experiment in a line: PRMT1 methyltransferase inhibitors, confirmation, biochemical, fluorescence polarization, triplicate (AID 687036). The note with it: recombinant His-PRMT1, activity-based probe fluorescence polarization; at 2.79 µM; stronger effect = higher value. On the technique in general: In fluorescence polarisation assays a small probe gives low polarisation when free and higher when bound to something large.
`COc1ccc(N2C(=O)/C(=C/c3ccco3)C(=O)NC2=S)cc1`: the inhibition is 75.2% (active).
With `Cc1cc(/C=C2/C(=O)NC(=O)N(Cc3ccco3)C2=O)c(C)n1-c1ccc(C(=O)O)cc1` the figure was -1.23%; with `O=C1NC(=O)N(Cc2ccco2)C(=O)/C1=C\c1ccc(-c2ccc(F)cc2)o1`, 52.9% (active).
Turning to `Cc1cc(N2CCNC[C@@H]2C)ccc1N1CC[C@H](O)C1`, the inhibition is 4.59%.
For `CCOC(=O)CC(SP1(=S)OCC2(CCCCO2)C(C2CCCCO2)O1)C(=O)OCC` (stereo unspecified) the value was 60.2% (active); for `O=C1N=c2ccccc2=C/C1=C\c1c(O)[nH]c(=S)[nH]c1=O`, 55.4% (active).

The term inhibition denotes the relative decrease from the control value, in per cent.
